Measured values taken from PubChem BioAssay (NCATS).
Inconclusive results are not listed. Active and inactive are the calls of the source. Unless noted, calls follow the shape of the dose curve; as a rule, active = well fitted curve in the direction sought with a large enough effect; inconclusive = small, poorly fitted or top-dose-only effect, or another doubt; inactive = no such curve, though single readings can be large; an effect the other way counts as inactive or inconclusive.

Columns and labels:
[1] = biological target: Glutathione peroxidase 1 (Homo sapiens) (UniProt P07203); test: Primary qHTS Assay for Inhibitors of Recombinant Selenoprotein Glutathione Peroxidase 1 (GPX1) (AID 1845191); also: nearly all actives have a fitted effect of over 65% in size; as to activity, negative = inhibition: % is scaled to controls: 0 for no effect and ±100 for the full control effect
How it was run: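 NADPH consumption tracked by fluorescence at 340/450 nm between t=0 and t=15 min, room temperature. Final mix: 10 nM GPX1, 100 nM glutathione reductase, 1 mM GSH, 0.5 mM NADPH, 0.5 mM cumene hydroperoxide, 0.01% BSA; 30 min compound–enzyme preincubation.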

[2] = biological target: Phospholipid hydroperoxide glutathione peroxidase GPX4 (Homo sapiens) (UniProt P36969); test: Primary qHTS Assay for Inhibitors of Recombinant Selenoprotein Glutathione Peroxidase 4 (GPX4) (AID 1845192); conditions: outcome: dose series up to 50 µM unless noted; also: % is scaled to controls: 0 for no effect and ±100 for the full control effect; nearly all actives have a fitted effect of over 65% in size
How it was run: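 NADPH consumption followed by fluorescence at 340/450 nm, t=0 and after 15 min at room temperature. Reaction started with cumene hydroperoxide (0.5 mM final) after 30 min compound–GPX4 preincubation; final 200 nM GPX4, 100 nM GR, 1 mM GSH, 0.5 mM NADPH.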

[3] = biological target: Lysosomal acid glucosylceramidase (Homo sapiens) (UniProt P04062); test: Glucocerebrosidase-p2 (AID 348; in the data active = potency below about 10 µM; also: potency is read from the fitted curve at half-maximal effect); conditions: purified GBA, blue fluorogenic substrate, 40 min
How it was run: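 Normal human glucocerebrosidase (0.2 nM) with blue fluorogenic substrate (80 uM final) in citrate/phosphate pH 5.9 with 10mM sodium taurocholate, 0.01% tween-20; 40 min RT, NaOH/glycine stop; fluorescence Ex 365/Em 440; AC50 from a titration from 0.6 nM upwards.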

[4] = AP1 Signaling Pathway (AID 357; active = well fitted curve in either direction with a large enough effect, not every such curve was filed as active; also: % is scaled to controls: 0 for no effect and ±100 for the full control effect); conditions: ME-180 AP-1-bla reporter, EGF-induced, beta-lactamase ratio, 5 h; at 7.69 µM (top of the series) unless noted
How it was run: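 ME-180 cells with beta-lactamase reporter under AP-1 response element, stimulated with EC50 EGF; compounds tested in titration series, 5 h at 37 °C. CCF4 substrate added 2.5 h at room temperature; 460/530 nm emission ratio gave %activity and AC50.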

[5] = biological target: Cytochrome P450 1A2 (Homo sapiens) (UniProt P05177); test: p450-cyp1a2 (AID 410; calls by dose curve;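 also: -100% = full effect of reference inhibitor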)
How it was run: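 Read-out is luminescence from luciferin produced by CYP1A2 demethylation of Luciferin-ME (100uM, at Km). Detection reagent stopped the 60 min NADPH-dependent reaction; signals were normalized to 57 uM furafylline.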

[6] = Stat Signaling Pathway (AID 446; active = well fitted curve in either direction with a large enough effect, not every such curve was filed as active;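 also: ME-180 cervical cancer cells given 40 pM IL-6 alongside compound; SIE-controlled beta-lactamase reporter measured as 460/530 nm FRET emission ratio; % is scaled to controls: 0 for no effect and ±100 for the full control effect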); conditions: ME-180 (cervical carcinoma) SIE beta-lactamase reporter, IL-6 stimulated, 5 h; at 7.69 µM (top of the series) unless noted
How it was run: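 Normalization used AC90 stimulation (300 pM IL-6) and AC90 inhibition (125 nM pan-JAK inhibitor at 40 pM IL-6). The underlying signal is SIE-driven beta-lactamase in ME-180 cells after 5 h IL-6 exposure with compound.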

[7] = biological target: Glucocorticoid receptor (Homo sapiens) (UniProt P04150); test: GR-GFP Redistribution (AID 450;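 active = compounds whose dose series gives a full or clear partial fitted curve of increased nuclear translocation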; also: potency is read from the fitted curve at half-maximal effect); conditions: U2OS GR-GFP nuclear translocation, laser cytometry, 2 h
[8] = biological target: Glucocorticoid receptor (Homo sapiens) (UniProt P04150); test: GR-EFC Redistribution (AID 451; calls by dose curve; also: potency is read from the fitted curve at half-maximal effect); conditions: CHO-K1 GR-EFC translocation, beta-gal luminescence, 2 h
How it was run: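 Translocation of GR-ED fusion to nuclear EA restores b-gal, read by luminescence after 1 h room-temperature detection. Engineered CHO-K1 biosensor cells, 1,000/well, exposed 2 h at 37 C to titrations up to 46 uM final.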

[9] = biological target: Mitogen-activated protein kinase 10 (Mus musculus) (UniProt Q61831); test: JNK3 AlphaScreen Assay (AID 530; active = well fitted curve in either direction with a large enough effect, not every such curve was filed as active;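 also: kinase came from lysate of stimulated human HepG2 cells; signal reports phosphorylation of biotinylated GST-cJun 1-79 at Ser73 with 10 µM ATP; % is scaled to controls: 0 for no effect and ±100 for the full control effect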)
How it was run: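 Kinase buffer: 20 mM Tris-HCl pH 7.6, 10 mM MgCl2, 1 mM DTT, 0.1 mM Na3VO4, 0.01% Tween-20; ATP 10 uM. Substrate biotin-GST-cJun(1-79), enzyme from activated HepG2 lysates. Detection by Ser73 phospho-antibody AlphaScreen.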

[10] = biological target: 3',5'-cyclic-AMP phosphodiesterase 4B (Homo sapiens) (UniProt Q07343); test: qHTS Assay for Inhibitors of PDE-IV (AID 607; active = well fitted activation curve with a large enough effect in the main read-out, with a control signal flat, not every such curve was filed as active; also: % of control where 0% means no effect)
How it was run: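 HEK293 ACTOne cells with CNG channel (1000/well), endogenous PDE4; membrane potential dye, compounds up to 22.9 uM final. Fluorescence Ex 535/Em 590; RO 20-1724 (100 uM final) as reference.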

[11] = biological target: Cytochrome P450 2C9 (Homo sapiens) (UniProt P11712); test: qHTS Assay for Inhibitors and Substrates of Cytochrome P450 2C9 (AID 883); also: potency is read from the fitted curve at half-maximal effect; nearly all actives have a fitted effect of over 60% in size
How it was run: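 Inhibition of CYP2C9 is scored as loss of luminescence, with 57uM sulphaphenazole defining 100% inhibition. Substrate Luciferin-H is used at 100uM, equal to its KM; enzyme at 10nM in 25mM KPO4, 60 min at 37C with NADPH regeneration.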

[12] = biological target: Cytochrome P450 2C19 (Homo sapiens) (UniProt P33261); test: qHTS Assay for Inhibitors and Substrates of Cytochrome P450 2C19 (AID 899); also: potency is read from the fitted curve at half-maximal effect; nearly all actives have a fitted effect of over 60% in size
How it was run: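 5nM enzyme + 10uM Luciferin-H EGE (=KM), 50mM KPO4; cpd pin-transferred, 10 min 37C; NADPH regen, 60 min 37C; stopped w/ luciferin detection reagent, 20 min; luminescence. Normalized to 57uM ketoconazole (AC100).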

[13] = Cell Viability qHTS for small molecule stabilizers of the endoplasmic reticulum resident proteome (AID 1508629); conditions: cell viability counter-screen, 100 nM thapsigargin for final 4 h;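 also: potency is read from the fitted curve at half-maximal effect; compound exposure about 46 h in total before the viability read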
[14] = biological target: Rap guanine nucleotide exchange factor 3 (Homo sapiens) (UniProt O95398); test: Confirmatory qHTS for agonist of cAMP-regulated guanine nucleotide exchange factor 3 (EPAC1) (AID 1645881);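 also: EPAC1 catalysed release of BODIPY-GDP from Rap1B seen as fluorescence loss; 100% = effect of cAMP agonist control; nearly all actives have a fitted effect of over 75% in size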
[15] = biological target: Rap guanine nucleotide exchange factor 4 (Homo sapiens) (UniProt Q8WZA2); test: Confirmatory qHTS for agonist of cAMP-regulated guanine nucleotide exchange factor 4 (EPAC2) (AID 1645884);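 also: nucleotide exchange releases bodipy-GDP from Rap1 and this lowers its fluorescence; % is scaled to controls: 0 for no effect and ±100 for the full control effect; nearly all actives have a fitted effect of over 65% in size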
[16] = biological target: Rap guanine nucleotide exchange factor 4 (Homo sapiens) (UniProt Q8WZA2); test: Confirmatory qHTS for antagonist of cAMP-regulated guanine nucleotide exchange factor 4 (EPAC2) (AID 1645885); also: % is scaled to controls: 0 for no effect and ±100 for the full control effect; nearly all actives have a fitted effect of over 25% in size
[17] = biological target: DNA dC->dU-editing enzyme APOBEC-3G (Homo sapiens) (UniProt Q9HC16); test: qHTS for inhibitors of Vif-A3G interactions: Validation (AID 588379); also: 0% is about no effect
How it was run: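 Yellow fluorescence (Ex 488, Em 500-530) of Vif-coexpressing HeLa A3G-eYFP cells, scanned by Acumen cytometer, reports blocked A3G degradation. Cells plated at 700/well overnight at 37 deg C before compound addition, then a further overnight compound incubation at 37 deg C.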

[18] = biological target: Cytochrome P450 2D6 (Homo sapiens) (UniProt P10635); test: Cytochrome P450 family 2 subfamily D member 6 (CYP2D6) small molecule antagonists: luciferase biochemical (cell-free) qHTS assay (AID 1645840; active = well fitted curve in the direction sought with a large enough effect in the repeat runs; an effect the other way counts as inactive or inconclusive; also: % is scaled to controls: 0 for no effect and ±100 for the full control effect; nearly all actives have a fitted effect of over 55% in size)
How it was run: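 P450-Glo CYP2D6 system: proluciferin substrate converted by enzyme to luciferin, read by luminescence proportional to activity. Enzyme-substrate mix with compound 10 min at room temperature, then NADPH regeneration 1 h before detection reagent.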

[19] = Primary qHTS for inhibitors of nuclear receptor binding SET domain protein 2 (NSD2) in an isogenic RCH-ACV NSD2 p.E1099K mutant (9B) (AID 1645876); also: potency is read from the fitted curve at half-maximal effect; nearly all actives have a fitted effect of over 70% in size
[20] = qHTS assay to identify inhibitors of the type 1 interferon - major histocompatibility complex class I in skeletal muscle: Counter screen cell viability and HiBit confirmation (AID 1347412); conditions: iHSKM muscle cells + IFN-b, HiBiT or CellTiter-Glo, 24 h, at 45.9 µM (top of the series); also: % is scaled to controls: 0 for no effect and ±100 for the full control effect; nearly all actives have a fitted effect of over 60% in size
How it was run: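 HLA-B*08:01–HiBiT knock-in immortalized human myoblasts (C25cl48) stimulated with 4.0 ng/ml human IFN-beta and dosed with compound in a 12-point 1:3 titration (top final 46 uM). After 24 hrs at 37 C, HiBiT lytic luminescence or CellTiter Glo ATP read out.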

Sequence of Glutathione peroxidase 1 (Homo sapiens) (P07203 whole entry, looked up): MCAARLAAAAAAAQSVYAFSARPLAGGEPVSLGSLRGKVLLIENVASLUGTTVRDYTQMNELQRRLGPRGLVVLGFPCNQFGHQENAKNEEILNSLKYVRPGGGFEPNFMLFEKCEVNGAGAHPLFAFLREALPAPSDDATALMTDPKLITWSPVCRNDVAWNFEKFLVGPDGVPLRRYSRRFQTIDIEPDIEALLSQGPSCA
Sequence of Glucocorticoid receptor (Homo sapiens) (P04150 whole entry, looked up, the tested form may be a part): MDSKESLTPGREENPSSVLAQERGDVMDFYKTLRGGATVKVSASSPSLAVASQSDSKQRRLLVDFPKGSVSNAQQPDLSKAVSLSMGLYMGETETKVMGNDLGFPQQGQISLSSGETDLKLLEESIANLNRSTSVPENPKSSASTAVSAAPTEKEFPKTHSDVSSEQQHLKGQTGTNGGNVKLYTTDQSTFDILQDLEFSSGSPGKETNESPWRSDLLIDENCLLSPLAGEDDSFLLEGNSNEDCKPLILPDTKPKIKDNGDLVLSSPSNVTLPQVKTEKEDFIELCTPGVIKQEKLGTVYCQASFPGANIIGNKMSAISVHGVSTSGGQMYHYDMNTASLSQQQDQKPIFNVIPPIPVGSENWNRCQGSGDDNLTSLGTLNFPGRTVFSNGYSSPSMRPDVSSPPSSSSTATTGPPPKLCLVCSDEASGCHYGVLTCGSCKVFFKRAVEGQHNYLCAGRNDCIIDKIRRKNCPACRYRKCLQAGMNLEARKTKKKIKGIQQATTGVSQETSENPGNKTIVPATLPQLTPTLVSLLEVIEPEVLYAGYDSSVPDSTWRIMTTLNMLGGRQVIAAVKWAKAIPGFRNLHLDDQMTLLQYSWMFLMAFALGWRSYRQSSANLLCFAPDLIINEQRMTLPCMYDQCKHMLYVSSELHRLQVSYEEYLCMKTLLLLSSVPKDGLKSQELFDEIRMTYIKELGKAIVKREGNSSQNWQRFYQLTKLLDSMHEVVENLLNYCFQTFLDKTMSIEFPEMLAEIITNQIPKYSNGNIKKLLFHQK
Sequence of Rap guanine nucleotide exchange factor 4 (Homo sapiens) (Q8WZA2 whole entry, looked up): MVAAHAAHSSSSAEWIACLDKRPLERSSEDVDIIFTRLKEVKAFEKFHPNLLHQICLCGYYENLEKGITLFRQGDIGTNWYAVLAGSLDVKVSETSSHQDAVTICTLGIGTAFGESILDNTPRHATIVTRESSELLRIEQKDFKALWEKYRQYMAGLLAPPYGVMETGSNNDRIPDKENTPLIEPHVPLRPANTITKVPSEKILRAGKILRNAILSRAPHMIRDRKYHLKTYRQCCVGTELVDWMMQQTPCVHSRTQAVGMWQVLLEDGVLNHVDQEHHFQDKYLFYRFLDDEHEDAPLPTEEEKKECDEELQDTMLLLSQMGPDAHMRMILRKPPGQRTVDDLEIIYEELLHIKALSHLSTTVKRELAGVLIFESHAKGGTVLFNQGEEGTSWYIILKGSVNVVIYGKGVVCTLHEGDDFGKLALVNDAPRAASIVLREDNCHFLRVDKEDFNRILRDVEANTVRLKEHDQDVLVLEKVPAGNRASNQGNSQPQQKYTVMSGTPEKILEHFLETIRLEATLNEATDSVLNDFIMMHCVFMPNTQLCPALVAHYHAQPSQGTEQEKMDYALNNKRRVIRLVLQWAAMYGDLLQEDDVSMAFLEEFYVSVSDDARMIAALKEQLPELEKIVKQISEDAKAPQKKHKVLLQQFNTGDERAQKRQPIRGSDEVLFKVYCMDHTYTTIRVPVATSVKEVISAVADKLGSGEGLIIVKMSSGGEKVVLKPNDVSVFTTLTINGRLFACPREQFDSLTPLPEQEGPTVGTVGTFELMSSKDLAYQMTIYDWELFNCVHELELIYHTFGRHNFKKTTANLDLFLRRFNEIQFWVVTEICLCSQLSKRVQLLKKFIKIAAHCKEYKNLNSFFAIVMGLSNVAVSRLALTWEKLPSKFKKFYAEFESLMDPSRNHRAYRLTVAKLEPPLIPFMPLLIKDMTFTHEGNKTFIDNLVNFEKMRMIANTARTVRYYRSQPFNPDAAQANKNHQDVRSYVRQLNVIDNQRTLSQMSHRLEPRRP
Sequence of Cytochrome P450 2D6 (Homo sapiens) (P10635 whole entry, looked up): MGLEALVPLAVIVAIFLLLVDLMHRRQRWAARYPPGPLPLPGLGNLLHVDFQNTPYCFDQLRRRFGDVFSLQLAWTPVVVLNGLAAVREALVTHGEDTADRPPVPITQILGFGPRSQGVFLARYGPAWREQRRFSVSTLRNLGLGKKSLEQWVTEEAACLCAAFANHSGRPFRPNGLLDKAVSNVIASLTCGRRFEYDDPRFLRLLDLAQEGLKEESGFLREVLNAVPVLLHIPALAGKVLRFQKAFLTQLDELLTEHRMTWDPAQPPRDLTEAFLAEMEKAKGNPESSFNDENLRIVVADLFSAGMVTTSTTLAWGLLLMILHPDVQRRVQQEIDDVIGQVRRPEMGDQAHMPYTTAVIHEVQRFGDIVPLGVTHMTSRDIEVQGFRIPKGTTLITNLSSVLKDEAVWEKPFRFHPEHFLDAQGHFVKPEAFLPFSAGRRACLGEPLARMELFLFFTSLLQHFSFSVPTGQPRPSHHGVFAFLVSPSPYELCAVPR
Sequence of 3',5'-cyclic-AMP phosphodiesterase 4B (Homo sapiens) (Q07343 whole entry, looked up): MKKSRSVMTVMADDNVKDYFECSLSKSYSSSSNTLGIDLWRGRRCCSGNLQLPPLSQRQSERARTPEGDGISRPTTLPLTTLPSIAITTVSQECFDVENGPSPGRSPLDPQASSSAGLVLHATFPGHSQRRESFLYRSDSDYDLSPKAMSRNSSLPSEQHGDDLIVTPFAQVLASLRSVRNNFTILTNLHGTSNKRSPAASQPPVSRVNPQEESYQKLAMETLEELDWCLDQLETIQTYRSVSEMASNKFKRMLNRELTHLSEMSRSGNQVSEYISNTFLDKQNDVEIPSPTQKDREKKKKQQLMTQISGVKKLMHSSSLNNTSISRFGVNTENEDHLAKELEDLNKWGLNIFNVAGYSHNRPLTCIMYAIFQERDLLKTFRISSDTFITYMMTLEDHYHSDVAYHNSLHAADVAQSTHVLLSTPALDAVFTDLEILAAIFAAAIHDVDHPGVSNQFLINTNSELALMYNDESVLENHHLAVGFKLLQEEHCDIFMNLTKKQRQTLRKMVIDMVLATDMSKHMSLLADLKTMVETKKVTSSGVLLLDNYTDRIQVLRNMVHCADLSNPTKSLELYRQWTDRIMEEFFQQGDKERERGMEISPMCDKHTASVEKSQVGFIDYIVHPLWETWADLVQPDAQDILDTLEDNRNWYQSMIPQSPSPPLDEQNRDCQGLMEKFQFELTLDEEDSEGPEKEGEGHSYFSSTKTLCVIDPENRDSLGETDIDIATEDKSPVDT
Sequence of Cytochrome P450 1A2 (Homo sapiens) (P05177 whole entry, looked up): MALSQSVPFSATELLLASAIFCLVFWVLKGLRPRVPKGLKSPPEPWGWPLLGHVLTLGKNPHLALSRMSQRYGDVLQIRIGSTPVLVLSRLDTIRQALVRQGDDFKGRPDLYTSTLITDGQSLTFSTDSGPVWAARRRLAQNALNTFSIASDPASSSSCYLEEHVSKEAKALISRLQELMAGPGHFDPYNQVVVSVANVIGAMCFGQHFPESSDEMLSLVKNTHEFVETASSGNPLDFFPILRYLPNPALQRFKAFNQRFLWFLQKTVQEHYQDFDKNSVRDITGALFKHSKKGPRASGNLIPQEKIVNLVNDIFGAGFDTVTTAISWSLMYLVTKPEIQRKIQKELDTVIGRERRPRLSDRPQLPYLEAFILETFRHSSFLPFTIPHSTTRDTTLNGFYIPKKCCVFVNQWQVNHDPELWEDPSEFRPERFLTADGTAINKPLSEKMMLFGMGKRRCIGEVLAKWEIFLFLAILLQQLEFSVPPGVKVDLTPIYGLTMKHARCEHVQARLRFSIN
Sequence of Rap guanine nucleotide exchange factor 3 (Homo sapiens) (O95398 whole entry, looked up): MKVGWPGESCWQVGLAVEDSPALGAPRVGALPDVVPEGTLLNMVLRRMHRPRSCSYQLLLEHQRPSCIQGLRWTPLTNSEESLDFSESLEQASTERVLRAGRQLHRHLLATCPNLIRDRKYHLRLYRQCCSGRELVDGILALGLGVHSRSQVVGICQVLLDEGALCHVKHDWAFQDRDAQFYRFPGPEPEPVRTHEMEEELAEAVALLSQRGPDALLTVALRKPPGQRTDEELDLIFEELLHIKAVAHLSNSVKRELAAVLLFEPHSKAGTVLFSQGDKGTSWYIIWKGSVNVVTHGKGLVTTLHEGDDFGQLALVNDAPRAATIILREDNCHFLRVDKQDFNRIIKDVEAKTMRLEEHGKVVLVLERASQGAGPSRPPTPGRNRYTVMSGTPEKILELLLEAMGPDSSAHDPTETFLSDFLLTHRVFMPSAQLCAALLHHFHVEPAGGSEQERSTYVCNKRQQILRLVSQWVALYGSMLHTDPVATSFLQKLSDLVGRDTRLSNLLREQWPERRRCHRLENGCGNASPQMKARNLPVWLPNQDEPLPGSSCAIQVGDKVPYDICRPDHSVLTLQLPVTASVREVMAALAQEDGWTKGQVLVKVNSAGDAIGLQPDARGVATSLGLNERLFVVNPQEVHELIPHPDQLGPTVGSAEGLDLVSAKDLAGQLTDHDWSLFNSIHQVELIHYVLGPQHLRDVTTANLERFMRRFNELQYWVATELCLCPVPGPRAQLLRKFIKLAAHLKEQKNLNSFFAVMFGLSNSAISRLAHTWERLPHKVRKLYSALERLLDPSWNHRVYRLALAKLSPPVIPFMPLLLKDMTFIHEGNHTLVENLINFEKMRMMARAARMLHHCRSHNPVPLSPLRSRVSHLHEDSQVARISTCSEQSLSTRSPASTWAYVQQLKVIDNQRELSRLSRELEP
Sequence of DNA dC->dU-editing enzyme APOBEC-3G (Homo sapiens) (Q9HC16 whole entry, looked up): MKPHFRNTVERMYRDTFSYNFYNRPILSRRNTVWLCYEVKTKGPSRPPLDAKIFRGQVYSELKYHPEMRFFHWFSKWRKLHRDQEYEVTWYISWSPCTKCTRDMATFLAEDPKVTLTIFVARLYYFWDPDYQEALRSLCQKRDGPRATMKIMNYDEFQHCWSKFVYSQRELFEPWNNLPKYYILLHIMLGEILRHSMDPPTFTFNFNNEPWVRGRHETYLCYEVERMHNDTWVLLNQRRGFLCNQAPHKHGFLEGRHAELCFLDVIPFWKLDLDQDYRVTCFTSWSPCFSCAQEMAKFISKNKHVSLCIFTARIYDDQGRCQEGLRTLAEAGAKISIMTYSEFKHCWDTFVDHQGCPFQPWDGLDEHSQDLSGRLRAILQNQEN

CN(C)c1cc(NC(=O)CNC(C)(C)C)c(O)c2c1C[C@H]1C[C@H]3[C@H](N(C)C)C(=O)C(C(N)=O)=C(O)[C@]3(O)C(=O)C1=C2O
inactive: Potency [1] | Potency [2]

CC(C)=CCc1c2c(c3occ(-c4ccc(O)c(O)c4)c(=O)c3c1O)C=CC(C)(C)O2
inactive: Potency [3] > 11.4 µM | activity change, negative = inhibition [4] -0.16% | activity change, negative = inhibition [5] -3% [at 2.29 µM] | activity, negative = inhibition [6] -4.46% | Potency [7] > 46 µM | Potency [8] > 9.22 µM | activity change, negative = inhibition [9] -1.7% [at 11.4 µM] | Potency [10] | outcome [14] | outcome [15] | Potency [16]
active: Potency [11] 3.16 µM | Potency [12] 2 µM | Potency [13] 7.94 µM

O=C1CC(c2ccc(O)cc2)Oc2cc(O)cc(O)c21 (configuration not stated)
inactive: outcome [17]

COc1cc(C(=O)O)ccc1NC(=O)[C@@H]1N[C@@H](CC(C)(C)C)[C@](C#N)(c2ccc(Cl)cc2F)[C@H]1c1cccc(Cl)c1F
inactive: Potency [18] | Potency [1] | activity change, negative = inhibition ([20]; HiBiT) -14.1% | activity change, negative = inhibition ([20]; Viability) -6.71%
active: Potency [19] 0.209 µM
